Bioassay records as filed in PubChem.
HIF-2a inh – HIF-2a reporter inhibitors, primary screen, luminescence, 786-0 RCC cells; inhibition, % at 18.8 µM; 786-0 RCC cells HIF-2a reporter, luciferase luminescence, overnight; 0.72% of 360,000 active;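 active = inhibition of the luminescence signal of 40% or more relative to plate controls, in a single-dose primary screen at 18.75 µM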
Peg3 promoter – Peg3 promoter-driven luciferase inhibitors, primary screen, cell-based, HeLa, luciferase luminescence | 1.7% of 360,000 active | HeLa PEG-Prom luciferase reporter, overnight | AID 588405, 2011 | inhibition, % at 20 µM;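 active = inhibition of at least 50% at 20 µM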
Shn3 3UTR inh – reduction of Shn3 3'UTR firefly luciferase signal, primary screen, Schnurri-3 inhibitor project, cell-based, Clone20 osteoblasts, set 2; Clone20 osteoblast Shn3 3'UTR firefly luciferase, 24 h; inhibition, % at 12.5 µM; 0.52% of 360,000 active; AID 588674, 2011;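 active = mean inhibition of at least 75% with every replicate also reaching 75%; inconclusive = mean inhibition at least 75% but some replicate below; inactive = mean inhibition below 75%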
CF NFkB block – inhibitors of PAF-induced NF-kB signaling, primary screen, cell-based, GFP fluorescence, uHTS; inhibition, % at 5 µM; 0.86% of 360,000 active; AID 588850, 2011; KKLEB NF-kB-GFP reporter, GFP fluorescence overnight;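 active = at least 50% inhibition at 5 µM, scaled per plate between neutral and stimulator controls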;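 note: PAF is a Pseudomonas aeruginosa culture filtrate used as stimulus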
KKLEB tox – cytotoxicity in KKLEB CF airway cells, primary screen, cytotoxicity control for CF NF-kB inhibitor project, cell-based, uHTS, fluorescence assay plates; AID 602141, 2011; 0.36% of 360,000 active; activity change (cytotoxicity), % at 5 µM; KKLEB CF airway cells viability, ATPlite luminescence, overnight; hits give low values; cells stimulated with P. aeruginosa culture filtrate;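 active = corrected activity change at or below -50% at 5 µM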
MITF TRPM1 inh – inhibitors of MITF-dependent TRPM1 promoter reporter, primary screen, cell-based, SK-MEL-5, single point, luciferase | AID 488899, 2010 | SK-MEL-5 TRPM1 promoter luciferase, 24 h | 0.83% of 330,000 active | inhibition, % at 12.5 µM;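 active = mean inhibition across replicates of 60% or more, whatever share of single replicates reaches that level; inconclusive = some that reach 60%, reason not given; inactive = mean inhibition across replicates below 60%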
Large screens that a line does not name were inactive; ! = not confirmed by another sample. An excerpt weighted towards active compounds, which were near 2.8% of everything screened.

COC(=O)C1=C(C)NC(C)=C([N+](=O)[O-])C1c1ccccc1C(F)(F)F (configuration not stated)	Shn3 3UTR inh 93!
O=[N+]([O-])c1cc(-c2nnc(Nc3ccc(O)cc3)c3ccccc23)ccc1N1CCOCC1	Peg3 promoter 52
CCOc1cc(C(=O)N2CCC3(CC2)NCCc2[nH]cnc23)cc(OCC)c1OCC	none
O=C(/C=C\c1ccccc1)NCC(=O)N/N=C/c1ccc(O)cc1O	MITF TRPM1 inh 67
CCCN(CCC)CCNC(=O)c1cc2c(-c3ccc(Cl)cc3)nn(C)c2s1	Peg3 promoter 76
CCC(=O)N1CCN(c2ccc(Cl)cc2NC(=O)c2ccc([N+](=O)[O-])o2)CC1	MITF TRPM1 inh 67
O=c1[nH]c(C2CCN(S(=O)(=O)c3cccc(C(F)(F)F)c3)CC2)nc2c1nnn2Cc1cccc(F)c1	Peg3 promoter 51.4
CCN(CC(=O)Nc1c(F)cccc1F)C(=O)c1cc(-c2cccs2)nn1-c1ccccc1	Peg3 promoter 58
COc1ccccc1/C=N/Nc1cc(C)nc2ccc(C)cc12	none
COc1ccc2nc(C)cc(Nc3ccc(N4CCOCC4)cc3)c2c1	none
Cc1cccc(N(C(=O)CNC(=O)c2ccco2)C(C(=O)NC2CCCCC2)c2cccnc2)c1 (configuration not stated)	none
COc1ccccc1-c1nc2c(c(SCC(=O)N3CCCCC3)n1)Cc1c(CO)cnc(C)c1O2	none
O=C1/C(=C/c2ccccc2O)SC(=S)N1Cc1cccnc1	Peg3 promoter 108, CF NFkB block 51
O=P(NC1CCCCC1)(c1ccccc1)c1ccccc1	none
CCCC(=O)NC(c1cccs1)c1cc([N+](=O)[O-])c2cccnc2c1O (configuration not stated)	Peg3 promoter 54.3
COc1cc(CCC(=O)Nc2ccc(S(=O)(=O)NC3=NCCCCC3)cc2)cc(OC)c1OC	none
COC(=O)c1ccc(C(=O)OC)c(NC(=O)CN2CCN(c3ccccc3OC)CC2)c1	Peg3 promoter 52
c1ccc(-c2ccc(OCCCNC3CCCC3)cc2)cc1	Peg3 promoter 74
Cc1cc(OCC(=O)OCC(=O)N(C)Cc2ccccc2C)ccc1Cl	none
CCN1CCN(c2cc(C)c3cc(NC(=S)NCCN(C)C)ccc3n2)CC1	none
CN1CCc2c(n(CC(O)CNCc3ccccc3)c3ccccc23)C1=O (configuration not stated)	none
CCCCN(CC)CCNC(=O)c1ccc2c(Cl)c3c(nc2c1)CCC3	none
CCCCn1c(-c2nonc2NC(=O)c2ccccc2Cl)nc2ccccc21	Shn3 3UTR inh 89.3
COc1cccc(-c2nc3c(c(SCC(=O)N4CCOCC4)n2)Cc2c(CO)cnc(C)c2O3)c1	Peg3 promoter 59.0
CCCN(CC(=O)Nc1ccccc1C)C(=O)C1CCN(S(=O)(=O)c2cccc(C(F)(F)F)c2)CC1	none
COc1ccc(-c2cc(NC=O)c3ncc(-c4cccc(C(C)=O)c4)n3c2)cc1	none (no result: MITF TRPM1 inh)
O=[N+]([O-])c1ccc(NC(=S)NCCc2ccccc2)cc1	none
Cc1ccc2c(c1)COc1c3ccc(C(=O)NCC4CC4)cc3nn1-2	none
CC1(C)O[C@@H]2C[C@H]3[C@@H]4CCC5=CC(=O)CC[C@]5(C)[C@@]4(F)[C@@H](O)C[C@]3(C)[C@]2(C(=O)CCl)O1	CF NFkB block 77
O=C(C1CCC(CNS(=O)(=O)c2cccs2)CC1)N1CCN(c2ccc(Cl)cc2)CC1 (configuration not stated)	Shn3 3UTR inh 88, MITF TRPM1 inh 69
C[C@H]1COC(=O)[C@H](Cc2ccc(F)cc2)C/C=C\C[C@H](CC(=O)NCCO)C(=O)N1	none
CCCNC(=O)[C@H]1N2C(=O)c3c(ccc(OC)c3OC)C2SC1(C)C (some centres not stated)	none
O=C(O)C1(Nc2ccccc2Cl)CCCC1	Shn3 3UTR inh 93.0
Cc1cc(=O)n2nc(N3CCC(C(=O)NCc4ccccc4F)CC3)sc2n1	none
COc1ccc(S(=O)(=O)N2CCCCCC2)cc1C(=O)OCc1cccc(OC)c1OC	Peg3 promoter 50.8
CCc1ccc(NC(=O)C(CC)Sc2nc3cc4c(cc3c(=O)n2Cc2ccco2)OCO4)cc1 (configuration not stated)	KKLEB tox -62.7
O=C(NCCC1=CCCCC1)C1CCC(CNc2nc(=S)[nH]c3ccccc23)CC1 (configuration not stated)	MITF TRPM1 inh 64
O=C(O)CCNc1cc(N2CCN(C(=O)c3ccco3)CC2)c2noc3c2c1C(=O)c1ccccc1-3	none
CCN1/C(=C/c2ccc3cc(C)ccc3[n+]2CC)Sc2ccc3sccc3c21	Peg3 promoter 110.7, Shn3 3UTR inh 93.0, MITF TRPM1 inh 100.1
O=C(Nc1nnc(-c2ccc(F)cc2)s1)Nc1ccccc1F	none (no result: MITF TRPM1 inh)
Cn1nc(C(=O)NNC(=O)C2CSC3(C)CCC(=O)N23)c2ccccc2c1=O (configuration not stated)	none
COC(=O)c1ccc2nc(C)cc(Nc3ccccc3C)c2c1	none
COc1cccc(-c2cc(C(=O)Nc3ccc(N(C)C(C)=O)cc3)c3cc(Br)ccc3n2)c1	none
O=C1C=C(N2CCN(c3ccccn3)CC2)C(=O)c2c(O)ccc(O)c21	MITF TRPM1 inh 91.9
CN(C)S(=O)(=O)N1CCC(Oc2ccc(C(=O)NC3Cc4ccccc4C3)cc2)CC1	none
C[n+]1c2n(c3ccccc31)N=C(c1cc(C(C)(C)C)c(O)c(C(C)(C)C)c1)CS2	Peg3 promoter 85.8, Shn3 3UTR inh 89.7
O=C(c1cc2cc(Cl)cc(Cl)c2oc1=O)N1CCOCC1	Peg3 promoter 55.2
O=C1OC(CN(Cc2ccccc2)Cc2ccccc2)CN1N=Cc1ccc([N+](=O)[O-])o1 (configuration not stated)	MITF TRPM1 inh 82.0
Cc1ccc2ncnc(Nc3ccccc3)c2c1	none
CCC(CO)Oc1cc(NCc2ccc(F)cc2)c2ncn(C(C)C)c2c1 (configuration not stated)	none
